PubChem BioAssay (NCATS)
Results filed as inconclusive are left out. A call without a number means that no potency is given here. Active and inactive are the calls of the source. The call rests on the fitted dose curve; in most records, active means well fitted curve in the direction sought with a large enough effect; inconclusive means small, poorly fitted or top-dose-only effect, or another doubt; inactive means no such curve, though single readings can be large; an effect the other way counts as inactive or inconclusive.

Assays:
[1] = Quantitative High-Throughput drug screen in 47 multiple myeloma cell lines against the NCATS MIPE library collection: Karpas620_DSMZ cell viability assay (AID 1918959); details: Karpas620 myeloma viability, CellTiter-Glo ATP luminescence, 48 h; series mostly up to 45.8 µM; further: nearly all actives have a fitted effect of over 30% in size; further: potency means the concentration at half of the fitted maximal effect
Procedure, shortened: (§1)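 Inhibition of cell viability is measured here. Each line was plated at 500 cells per well, treated with MIPE 4.0 drugs, kept 48 hours at 37C, then assayed for ATP content by CellTiter-Glo luminescence.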

[2] = Quantitative High-Throughput drug screen in 47 multiple myeloma cell lines against the NCATS MIPE library collection: KHM11_PLB cell viability assay (AID 1918962); details: KHM11 myeloma cell viability, CellTiter-Glo ATP luminescence, 48 h; series mostly up to 45.8 µM; further: nearly all actives have a fitted effect of over 35% in size
Procedure, shortened: as §1

[3] = Quantitative High-Throughput drug screen in 47 multiple myeloma cell lines against the NCATS MIPE library collection: JIM3_ECACC cell viability assay (AID 1918963; further: nearly all actives have a fitted effect of over 35% in size); details: JIM3 myeloma viability, CellTiter-Glo ATP, 48 h; series mostly up to 45.8 µM
Procedure, shortened: as §1

[4] = Quantitative High-Throughput drug screen in 47 multiple myeloma cell lines against the NCATS MIPE library collection: JJN3_DSMZ cell viability assay (AID 1918966; further: nearly all actives have a fitted effect of over 50% in size; further: potency means the concentration at half of the fitted maximal effect); details: JJN3 myeloma cells viability, CellTiter-Glo ATP, 48 h; series mostly up to 45.8 µM
Procedure, shortened: (§2)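 CellTiter-Glo luminescence (ATP) after 48 h compound exposure, 37C/5% CO2; 500 cells/well; MIPE 4.0 approved/investigational drugs pinned in; DMSO = 100%, media only = 0% viability.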

[5] = Quantitative High-Throughput drug screen in 47 multiple myeloma cell lines against the NCATS MIPE library collection: H1112_PLB cell viability assay (AID 1918967; further: nearly all actives have a fitted effect of over 30% in size; further: potency means the concentration at half of the fitted maximal effect); details: H1112 myeloma cells viability, ATP luminescence, 48 h; series mostly up to 45.8 µM
Procedure, shortened: as §2

[6] = Quantitative High-Throughput drug screen in 47 multiple myeloma cell lines against the NCATS MIPE library collection: INA6_PLB cell viability assay (AID 1918965; further: nearly all actives have a fitted effect of over 55% in size; further: potency means the concentration at half of the fitted maximal effect); details: INA6 myeloma viability, CellTiter-Glo ATP luminescence, 48 h; series mostly up to 45.8 µM
Procedure, shortened: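 qHTS of the MIPE 4.0 collection: 500 myeloma cells/well, 48 h drug exposure at 37C in 5% CO2, then CellTiter-Glo for 5 min at room temperature before luminescence reading.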

[7] = Quantitative High-Throughput drug screen in 47 multiple myeloma cell lines against the NCATS MIPE library collection: KMM1_JCRB cell viability assay (AID 1918960); details: KMM1 myeloma viability, CellTiter-Glo ATP luminescence, 48 h; series mostly up to 45.8 µM; further: nearly all actives have a fitted effect of over 30% in size
Procedure, shortened: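 Myeloma cells at 500 per well in 1536-well format treated with MIPE 4.0 library by pin transfer for 48 h at 37C, 5% CO2. Viability from ATP luminescence (CellTiter-Glo), normalized to DMSO (100%) and media-only (0%) wells.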

[8] = Quantitative High-Throughput drug screen in 47 multiple myeloma cell lines against the NCATS MIPE library collection: JIM1_ECACC cell viability assay (AID 1918964; further: potency means the concentration at half of the fitted maximal effect); details: JIM1 myeloma viability, CellTiter-Glo ATP luminescence, 48 h; series mostly up to 45.8 µM
Procedure, shortened: as §2

NNCCc1ccccc1
Potency [1]: 16.6 µM (active)
Potency [2]: inactive
Potency [3]: inactive
Potency [4]: 18.7 µM (active)
Potency [5]: 0.059 µM (active)

CNCc1ccc(-c2[nH]c3cc(F)cc4c3c2CCNC4=O)cc1
Potency [1]: inactive
Potency [6]: 23.5 µM (active)
Potency [4]: inactive
Potency [5]: inactive

CCCCNc1cc(C(=O)O)cc(S(N)(=O)=O)c1Oc1ccccc1
Potency [1]: inactive
Potency [7]: inactive
Potency [6]: inactive
Potency [4]: inactive

CC1(C)SCCN(S(=O)(=O)c2ccc(OCC#CCO)cc2)[C@@H]1C(=O)NO
Potency [1]: inactive
Potency [3]: inactive
Potency [5]: inactive

NC(N)=NC(=O)c1nc(Cl)c(N)nc1N
Potency [1]: inactive
Potency [3]: inactive
Potency [6]: 5.26 µM (active)
Potency [5]: 8.33 µM (active)

O=C(c1cc(Cc2n[nH]c(=O)c3ccccc23)ccc1F)N1CCN(C(=O)C2CC2)CC1
Potency [1]: inactive
Potency [8]: inactive
Potency [6]: 16.6 µM (active)

COc1cc(F)c(F)c(Nc2ccc(I)cc2F)c1NS(=O)(=O)C1(C[C@H](O)CO)CC1
Potency [1]: 20.9 µM (active)
Potency [8]: 16.6 µM (active)
Potency [6]: inactive
Potency [5]: 14.8 µM (active)
